Assay results reported in PubChem BioAssay (NCATS).
Several values for one entry are separate records, joined by “and”; a condition that tells them apart may be missing. Identical values can stand only once. Inconclusive results are not listed. Entries that show only a call come without a potency. Activity calls are given as the source filed them. Calls come from the whole dose curve; as a rule, active = well fitted curve in the direction sought with a large enough effect; inconclusive = small, poorly fitted or top-dose-only effect, or another doubt; inactive = no such curve, though single readings can be large; an effect the other way counts as inactive or inconclusive.

How the values were obtained:
[1] = qHTS for Inhibitors of Ubiquitin-specific Protease USP2a Using CHOP2 as the Reporter: Cytotox Assay (AID 652170); note: nearly all actives have a fitted effect of over 70% in size; note: potency is the fitted concentration of half-maximal effect
In short: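 HCT116 human colon cancer cells, 600 per well in DMEM with 10% FBS, exposed to compounds for 72 hr at 37 deg C. ATP measured by CellTiter-Glo luminescence, normalized to DMSO cells and no-cell background.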

[2] = qHTS for Inhibitors of Ubiquitin-specific Protease USP2a Using CHOP2 as the Reporter: K633 Counterscreen (AID 652168); note: series mostly up to about 57 µM
In short: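 Cell-free interference counterscreen without USP2a: compounds pinned into enzyme-free buffer (20 mM Tris pH 8, 2 mM beta-mercaptoethanol, 0.05% Chaps), then DiUb K48-4IQF substrate added (100 nM stock); fluorescence read kinetically, Ex 525/Em 598.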

[3] = target: Ubiquitin carboxyl-terminal hydrolase 2 (Homo sapiens) (UniProt O75604); experiment: qHTS for Inhibitors of Ubiquitin-specific Protease USP2a Using CHOP2 as the Reporter: K484 Substrate (AID 652173);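 note: cleavage of internally quenched K48 di-ubiquitin substrate measured as rising fluorescence over time; nearly all actives have a fitted effect of over 70% in size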; note: potency is the fitted concentration of half-maximal effect
Ubiquitin carboxyl-terminal hydrolase 2 (Homo sapiens), sequence (O75604 whole entry, looked up): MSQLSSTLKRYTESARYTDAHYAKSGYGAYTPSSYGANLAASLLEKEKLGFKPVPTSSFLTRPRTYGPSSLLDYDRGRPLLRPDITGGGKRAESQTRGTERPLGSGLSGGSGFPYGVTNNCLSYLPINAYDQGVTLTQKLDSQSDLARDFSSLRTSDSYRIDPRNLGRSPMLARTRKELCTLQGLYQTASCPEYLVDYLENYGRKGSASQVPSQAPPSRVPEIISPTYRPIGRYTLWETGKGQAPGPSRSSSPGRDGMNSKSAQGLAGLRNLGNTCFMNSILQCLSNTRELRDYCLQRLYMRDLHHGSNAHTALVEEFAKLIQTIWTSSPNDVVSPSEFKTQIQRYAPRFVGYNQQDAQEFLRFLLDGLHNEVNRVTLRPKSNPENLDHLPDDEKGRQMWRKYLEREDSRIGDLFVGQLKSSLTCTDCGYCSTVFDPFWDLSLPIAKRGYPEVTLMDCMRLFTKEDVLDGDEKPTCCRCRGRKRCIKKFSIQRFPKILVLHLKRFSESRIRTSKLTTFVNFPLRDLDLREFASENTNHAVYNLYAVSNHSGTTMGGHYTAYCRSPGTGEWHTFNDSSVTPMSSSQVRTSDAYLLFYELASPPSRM
In short: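 USP2 (dispensed at 5 nM) was pinned with compounds, then DiUb K48 internally quenched fluorescent substrate (dispensed at 100 nM) was added. The buffer was 20 mM Tris pH 8, 2 mM beta-mercaptoethanol and 0.05% CHAPS. Cleavage was read kinetically as rising fluorescence, Ex 525/Em 598.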

| Compound | Potency [1] | outcome [2] | Potency [3] |
| --- | --- | --- | --- |
| COC(=O)C1=CC[C@H](c2ccc(C)cc2)N(S(=O)(=O)c2ccc(C)cc2)[C@@H]1c1ccc(C(C)(C)C)cc1 | inactive |  |  |
| CCCOC1CCC(C(=O)Nc2ccc([S+](=O)([O-])Nc3nccs3)cc2)CC1 (configuration not stated) | inactive | inactive | inactive |
| O=C(Nc1nc(-c2ccccc2)cs1)c1ccncc1NS(=O)(=O)c1ccc(Cl)cc1 | inactive | inactive | 1.53 µM (active) |
| CN(Cc1nccs1)S(=O)(=O)c1ccc(Nc2nc(-c3ccccc3)cs2)cc1 | inactive |  |  |
| O=C(Nc1nc(-c2ccccc2)cs1)c1ccncc1NS(=O)(=O)c1ccc2ccccc2c1 |  | inactive | 1.37 µM (active) |
| Cn1cnc(S(=O)(=O)Nc2cnccc2C(=O)Nc2nc(-c3ccccc3)cs2)c1 | inactive | inactive | 19.3 µM (active) |
| Cc1ccc(S(=O)(=O)Nc2cnccc2C(=O)Nc2nc(-c3ccccc3Cl)cs2)cc1 |  | inactive | 1.72 µM (active) |
| CC(C)(C)NC(=O)N1CCC(C(=O)Nc2ccc([S+](=O)([O-])Nc3nccs3)cc2)CC1 | inactive | inactive | inactive |
| Cc1ccc(S(=O)(=O)Nc2cnccc2C(=O)Nc2cccc3ccccc23)cc1 |  | inactive | 7.69 µM (active) |
| Cc1ccc(S(=O)(=O)Nc2cnccc2C(=O)Nc2ccc(C#N)cc2)cc1 | inactive | inactive | 21.7 µM (active) |
| O=C(Nc1nc(-c2ccc(F)cc2)cs1)c1ccncc1NS(=O)(=O)c1ccc(F)cc1 | inactive | inactive | 4.85 µM (active) |
| Cc1ccc(S(=O)(=O)Nc2cnccc2C(=O)Nc2ccc3ccccc3c2)cc1 |  | inactive | 6.11 µM (active) |
| Cc1ccc(S(=O)(=O)Nc2cnccc2C(=O)Nc2nc(-c3ccccc3F)cs2)cc1 |  | inactive | 2.17 µM (active) |
| Cc1ccc(S(=O)(=O)Nc2cc([N+](=O)[O-])ccc2C(=O)Nc2nc(-c3ccccc3)cs2)cc1 | 5.26 µM (active) | inactive | 0.968 µM (active) |
| COc1cccc(S(=O)(=O)Nc2cnccc2C(=O)Nc2nc(-c3ccccc3)cs2)c1 | 23.5 µM (active) |  |  |
| Cc1ccc(-c2cc(C(=O)Nc3ccc(C(N)=O)cc3)c3ccccc3n2)cc1C |  | inactive | 21.7 µM (active) |

| Compound | Potency [1] | outcome [2] | Potency [3] |
| --- | --- | --- | --- |
| Cc1ccc(S(=O)(=O)Nc2cnccc2C(=O)Nc2ccc(-c3nn[nH]n3)cc2)cc1 | inactive | inactive | 8.63 µM (active) |
| Cc1ccc(S(=O)(=O)Nc2cnccc2C(=O)Nc2nc(-c3ccc(Oc4ccccc4)cc3)cs2)cc1 | 20.9 µM (active) |  | 2.17 µM (active) |
| O=C(Nc1ccc(S(=O)(=O)Nc2nccs2)cc1)c1ccc2ccccc2c1 | inactive |  | 2.73 µM (active) |
| O=S(=O)(Nc1nccs1)c1ccc(Nc2nc(-c3ccc(F)cc3)cs2)cc1 | inactive |  | 3.06 µM (active) and 9.68 µM (active) |
| Nc1cccc(S(=O)(=O)Nc2cnccc2C(=O)Nc2nc(-c3ccccc3)cs2)c1 | inactive |  | 13.7 µM (active) |
| N#Cc1ccccc1S(=O)(=O)Nc1cnccc1C(=O)Nc1nc(-c2ccccc2)cs1 | inactive |  | 7.69 µM (active) |
| N#Cc1ccc(S(=O)(=O)Nc2cnccc2C(=O)Nc2nc(-c3ccccc3)cs2)cc1 | inactive |  | 2.43 µM (active) |
| O=C(Nc1nc(-c2ccccc2)cs1)c1ccncc1NS(=O)(=O)c1cccc(Cl)c1 | inactive |  | 3.85 µM (active) |
| CCc1ccc(S(=O)(=O)Nc2cnccc2C(=O)Nc2nc(-c3ccccc3)cs2)cc1 | 20.9 µM (active) |  | 1.72 µM (active) |
| Cc1ccc(S(=O)(=O)Nc2ccc(Cl)c(C(=O)Nc3nc(-c4ccccc4)cs3)c2)cc1 | inactive |  | 2.43 µM (active) |
| Cc1ccc(S(=O)(=O)Nc2ccc(OC(F)(F)F)cc2C(=O)Nc2nc(-c3ccccc3)cs2)cc1 | 5.9 µM (active) |  | 2.43 µM (active) |
| CCCCC1CCC(C(=O)Nc2ccc(S(=O)(=O)Nc3nccs3)cc2)CC1 (configuration not stated) | inactive |  | 4.85 µM (active) |
| COc1ccc(C(=O)Nc2nc(-c3ccccc3)cs2)c(NS(=O)(=O)c2ccc(C)cc2)c1 | 13.2 µM (active) |  | 1.37 µM (active) |
| Cc1ccc(S(=O)(=O)Nc2ccccc2C(=O)Nc2ncc(-c3ccccc3)o2)cc1 | 4.69 µM (active) |  | 2.43 µM (active) |
| Cc1ccc(S(=O)(=O)Nc2cnccc2C(=O)Nc2nc(-c3cnn(C)c3)cs2)cc1 | inactive |  | 8.63 µM (active) |
